# Screens (PubChem)
# AmpC inh detg – inhibitors of E. coli AmpC beta-lactamase with detergent; AmpC hydrolysis of nitrocefin, absorbance 480 nm, 0.01% Triton; Potency, µM (top dose mostly 114 µM), for the others: top-dose activity change, negative = inhibition, hits mostly inhibitors; 370,000 tested, 0.041% active;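 also: 0% = no-compound wells and -100% = no-enzyme wells; nearly all actives have a fitted effect of over 25% in size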
# Target sequence (P00811 whole entry, looked up): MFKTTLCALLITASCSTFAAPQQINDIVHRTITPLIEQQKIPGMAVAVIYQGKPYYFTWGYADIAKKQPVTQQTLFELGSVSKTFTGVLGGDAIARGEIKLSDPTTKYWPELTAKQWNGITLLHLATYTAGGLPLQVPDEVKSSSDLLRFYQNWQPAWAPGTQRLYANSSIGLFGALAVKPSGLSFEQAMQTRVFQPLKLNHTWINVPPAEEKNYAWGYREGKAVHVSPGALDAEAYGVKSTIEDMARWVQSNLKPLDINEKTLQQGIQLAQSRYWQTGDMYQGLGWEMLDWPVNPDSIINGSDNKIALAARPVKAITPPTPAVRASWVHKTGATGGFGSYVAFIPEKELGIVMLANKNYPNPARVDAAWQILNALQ
#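 AmpC (5.3 nM in the dispensed reagent) in 20 mM phosphate pH 7.0 with 0.01% (detergent screen) or 0.0001% Triton X-100 was preincubated with compounds for 15 min at room temperature. Nitrocefin was then added from an 800 uM solution, and hydrolysis was followed at 480 nm.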
# SARS PLP yeast – inhibitors of SARS-CoV papain-like protease in yeast | S. cerevisiae expressing SARS-CoV PLpro, growth rescue | Potency, µM (titrated, usually from 32.9 µM), for the others: top-dose activity, positive = growth rescue, usual class: activators | 330,000 tested, 0.19% active | AID 485353; calls by dose curve; also: 0% is about no effect; nearly all actives have a fitted effect of over 55% in size
# Pf growth 96h – inhibits malaria parasite growth, 96 h; Potency, µM (top dose mostly 28.7 µM), without a hit: top-dose activity change, negative = inhibition, actives largely listed as inhibitors; 320,000 tested, 6.9% active; P. falciparum luciferase reporter growth, 96 h; also: % is scaled to controls: 0 for no effect and ±100 for the full control effect
#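 P. falciparum expressing integrated firefly luciferase grown in erythrocytes (2% hematocrit, 0.05% parasitemia final) with compounds for 96 hours at 37 C, 5% CO2. Growth inhibition read as loss of luminescence after adding luciferase detection reagent.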
# Sm TGR inh – blocks Schistosoma mansoni thioredoxin glutathione reductase; 360,000 tested, 3% active; Potency, µM (highest dose often 114 µM), without a hit: top-dose activity change, negative = inhibition, hits mostly inhibitors; purified TGR, DTNB reduction, TNB absorbance 405 nm; Q962Y6; also: % is scaled to controls: 0 for no effect and ±100 for the full control effect; nearly all actives have a fitted effect of over 60% in size
#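 Kinetic colorimetric format: TGR-catalysed, NADPH-driven DTNB reduction monitored via TNB absorbance. Enzyme dispensed at 20 nM; compound exposure 15 min at room temperature before reaction start.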
# AmpC no deterg – AmpC beta-lactamase inhibition without detergent; P00811; AmpC nitrocefin hydrolysis, absorbance 480 nm, 0.0001% Triton; Potency, µM (doses to about 57.1 µM), for inactives: top-dose activity change, negative = inhibition, usual class: inhibitors; 330,000 tested, 0.52% active; AID 485341;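 also: plate controls were no compound for no effect and no enzyme for full effect; nearly all actives have a fitted effect of over 20% in size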
#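 AmpC (5.3 nM in the dispensed reagent) in 20 mM phosphate pH 7.0 with 0.01% (detergent screen) or 0.0001% Triton X-100 was preincubated with compounds for 15 min at room temperature. Nitrocefin was then added from an 800 uM solution, and hydrolysis was followed at 480 nm.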
# Pf growth 48h – inhibits P. falciparum growth in the first generation, 48 h; P. falciparum luciferase growth in erythrocytes, 48 h; Potency, µM (titrated, usually from 28.7 µM), without a hit: at the highest dose activity change, negative = inhibition, usual class: inhibitors; 310,000 tested, 5.9% active; also: % is scaled to controls: 0 for no effect and ±100 for the full control effect
#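 Parasite viability was followed by luminescence of a genomically integrated firefly luciferase. Cultures held 0.1% parasitemia at 2% hematocrit (final), incubated under 5% CO2 at 37 C.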
# The depositor's hits bear a star; ? = inconclusive; / = not tested or not shown; [ ] = another dose, or the depositor's remark. A selection: hits, their analogues and other compounds. The true share with any hit is near 12%. Unless noted, calls follow the shape of the dose curve; as a rule, active = well fitted curve in the direction sought with a large enough effect; inconclusive = small, poorly fitted or top-dose-only effect, or another doubt; inactive = no such curve, though single readings can be large; an effect the other way counts as inactive or inconclusive. Potency is read from the fitted curve at half-maximal effect.
SMILES,AmpC inh detg,SARS PLP yeast,Pf growth 96h,Sm TGR inh,AmpC no deterg,Pf growth 48h
COc1ccc(CC(=O)NNC(=O)COc2ccc3ccccc3c2)cc1,-2.0%,4.7%,1.65µM*,-6.2%,5.1%,20.0%
CCC(OC(=O)c1cccs1)C(=O)NCc1ccco1 (stereo not given),-1.9%,?,/,56.2µM*,-4.6%,-5.0%
COCCCNC(=O)c1c(NC(=O)Cc2coc3c(C)c(C)ccc23)sc2c1CCCC2,2.0%,/,/,-1.2%,/,/
ClC(/C=N/n1cnnc1)=C/c1ccccc1,6.3%,1.0%,11.7µM*,?,-18.9%,11.7µM*
CCC(C)NC(=O)c1ccc(CN2CCc3ccccc3C2)cc1 (stereo not given),1.7%,-0.7%,77.1%,0.0%,-2.8%,-2.2%
COc1ccc(CCN(Cc2cc3ccc(C)cc3[nH]c2=O)C(C)=O)cc1OC,0.1%,-0.9%,-2.2%,-2.8%,3.2%,2.33µM*
CC1CCCN(C(=O)C23CCC(C)(C(=O)C2)C3(C)C)C1 (stereo not given),3.0%,-7.2%,9.28µM*,-3.3%,7.0%,7.6%
Cc1cccc(Nc2nnc(SCC(=O)N(C)C3CCS(=O)(=O)C3)s2)c1C (stereo not given),-10.4%,14.0%,2.94µM*,4.0%,-2.4%,?
c1ccc(-c2onc(-c3ccco3)c2-c2ccc3[nH]ccc3c2)cc1,?,-19.1%,?,44.7µM*,-39.3%,-4.5%
O=C(NCCCN1CCOCC1)c1cc2c([nH]c3ccccc32)c(-c2cccc(Br)c2)n1,-7.4%,-7.7%,3.29µM*,-6.9%,203.4%,2.33µM*
COc1cc(/C=C(\C#N)c2nc3ccccc3[nH]2)ccc1OCc1ccccc1F,-3.0%,/,/,-7.9%,/,/
Cc1nc(NC(=O)c2ccccc2)sc1-c1csc(Nc2ccc(Cl)cc2Cl)n1,-11.1%,3.5%,3.29µM*,13.4%,?,10.4µM*
CC(C)C[C@H](NC(=O)c1nc[nH]c1C(=O)NCc1ccc(CNC(=O)OC(C)(C)C)cc1)C(=O)OC(C)(C)C,?,9.5%,?,-23.5%,39.2%,?
COc1cc(-c2[nH]ncc2CN2CCc3sccc3C2)cc(OC)c1OC,-4.9%,1.4%,-0.8%,-7.0%[57.1 µM],-5.4%,?
CCOC(=O)c1c(CSc2ccc(C)cc2)n(C)c2cc(Br)c(O)c(CN(C)C)c12,0.2%,-3.6%,10.4%,-11.4%,142.3%,4.15µM*
CCOc1ccc2ncc3c(-c4ccc(C)cc4)nn(-c4cccc(F)c4)c3c2c1,1.5%,/,/,0.0%,/,/
CC(C)c1ccc(-c2cc(C(=O)N3CCOCC3)c3cc(Br)ccc3n2)cc1,-2.8%,6.0%,-4.8%,0.6%,19.0%,?
Cc1cccc(C)c1OCC(=O)N=Nc1c(O)[nH]c2ccc(Br)cc12,-11.6%,-10.9%,/,-10.7%,-27.1%,13.6%
CN(C)c1ccc(-c2noc(C3CCN(S(=O)(=O)c4cccc(Cl)c4)CC3)n2)cc1,10.1%,2.3%,0.185µM*,8.5%,-6.7%,?
C=CCN1C(=O)C(Cc2ccc(Br)cc2)S/C1=N\N=C\c1ccco1 (stereo not given),-12.1%,-4.8%,11.7µM*,?,-29.3%,4.7%
COc1cccc(NC(=S)N2CCc3cc(OC)c(OC)cc3C2COc2ccc3c(C)cc(=O)oc3c2)c1 (stereo not given),5.9%,18.5%,?,6.5%,40.8%,5.22µM*
CCSc1nc2c(c(=O)[nH]c(=O)n2C)n1CC(O)COc1ccccc1C (stereo not given),-4.0%,2.7%,23.9%,-14.8%,19.4%,?
O=C(CN(CCO)c1ccccc1)Nc1cccc(S(=O)(=O)N2CCCC2)c1,-7.8%,-1.5%,13.1µM*,-1.9%,-44.1%,-29.3%
Cc1ccc(SCC(=O)OCC(=O)NC2CCCCCCC2)cc1,-17.9%,-6.3%,6.7%,-1.2%,18.4%,-22.6%
Cc1ccsc1C(=O)N(C)CC(=O)Nc1ccccc1Br,?,-1.0%,21.1%,1.3%,-9.7%,-7.4%
